# Most compounds without a hit are left out; they make up all but 2.7% or so of the library.
# Tau ThT inhib: inhibitors of human tau fibril formation, thioflavin T binding | AID 1460 | 270,000 compounds, 2.1% hits | Potency, µM (titrated, usually from 57.4 µM), for inactives: at the highest dose activity, negative = inhibition, hits mostly inhibitors | recombinant tau K18 P301L, heparin-induced fibrillization, ThT fluorescence | P10636; further: potency means the concentration at half of the fitted maximal effect; nearly all actives have a fitted effect of over 55% in size
# Target sequence (P10636 561-689 P618L limits assumed): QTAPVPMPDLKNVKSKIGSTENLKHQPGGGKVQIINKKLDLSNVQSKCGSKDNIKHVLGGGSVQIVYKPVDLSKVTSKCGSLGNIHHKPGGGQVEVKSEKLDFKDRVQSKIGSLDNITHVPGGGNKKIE
#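 In this qHTS, human K18 P301L tau is incubated with compound and heparin for 6 hr at 37 C, and Thioflavin T fluorescence then reports fibril load.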
# Tau fluor counter: counter-screen for tau fibril formation inhibitors; tau K18 P301L (four-repeat tau fragment) Alexa594 fluorescence, heparin fibrillization; Potency, µM (series often up to 57.7 µM), inactives show top-dose activity change, negative = decrease; 280,000 compounds, 0.93% hits; AID 1463; further: potency means the concentration at half of the fitted maximal effect; nearly all actives have a fitted effect of over 55% in size
#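 Human K18 P301L tau (15 uM unlabeled plus 0.24 uM Alexa 594-labeled, final) in 100 mM sodium acetate pH 7 was mixed with compound and 20 uM heparin and incubated 6 hr at 37 C.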
# Coupling enz: inhibits coupling enzyme system, counter-screen for aldolase hits. coupling enzyme system counterscreen, AmpLite Red fluorescence. activity change, negative = inhibition, % at 58.2 µM, hits read low. 290,000 compounds, 0.67% hits. AID 2472; in the data active means activity change below about -30%
#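 Coupling enzymes only (glyceraldehyde-3-phosphate) + compound, at 57.5 uM final, 10 min RT; add substrate/coupling/AmpLite Red mix, 20 min RT; fluorescence ex 525/em 598 nm. Actives flag coupling-system interference.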
# Tau FP inhib: blocks human tau fibril formation measured by polarization; AID 1468; K18 P301L tau heparin fibrillization, Alexa594 FP, 6 h; Potency, µM (highest dose often 57.7 µM), for the others: at the top dose activity, negative = inhibition, usual class: inhibitors; 280,000 compounds, 0.39% hits; P10636; further: potency means the concentration at half of the fitted maximal effect; nearly all actives have a fitted effect of over 55% in size
#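 Human tau K18 […] P301L fragment, 15 uM unlabeled plus 0.24 uM Alexa 594-labeled tau (final), with compound and 20 uM heparin in 100 mM sodium acetate pH 7; 6 hr at 37 C, then Alexa 594 FP read.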
# Numbers without * were called inactive; u = inconclusive; x = no result given; [ ] = dose if it differs, or a comment. Unless noted, the call rests on the fitted dose curve; in most records, active means well fitted curve in the direction sought with a large enough effect; inconclusive means small, poorly fitted or top-dose-only effect, or another doubt; inactive means no such curve, though single readings can be large; an effect the other way counts as inactive or inconclusive. On the % scale 0 is the no-effect control and ±100 the full control effect.
SMILES,Tau ThT inhib,Tau fluor counter,Coupling enz,Tau FP inhib
CCOC(=O)c1noc2nc(C)n(CC(=O)Nc3cc(Cl)ccc3OC)c(=O)c12,4%,-6%,x,-7%
O=C(Nc1ccc(S(=O)(=O)N2CCCCC2)cc1)c1ccccc1Cl,-14%,-25%,1,1%
CN1CCN(c2ncc3ncc(=O)n(C4CC4)c3n2)CC1,x,x,2,x
N#CC1=C(N)C2=CCCC[C@H]2[C@H](c2cccc(F)c2)C1(C#N)C#N,u,-30%,-1,u
O=C(N/N=C/c1c[nH]c2ccccc12)c1ccn(Cc2ccc(Cl)cc2Cl)n1,u,13µM*[quencher],1,17%
COC(=O)c1ccc(Cl)cc1NC(=O)N1CC=C(c2c[nH]c3ccccc23)CC1,u,11µM*[quencher],x,0%
Cc1ccc(N2NC(=O)/C(=C\c3cc4c(cc3[N+](=O)[O-])OCO4)C2=O)cc1C,14µM*,u,2,u
COc1ccccc1CC(=O)Nc1ncc(C)s1,x,x,-1,x
O=C(O)c1cc(-c2ccc(/C=N/Nc3ccc(Cl)cc3)o2)ccc1Cl,8.9µM*,11µM*[quencher],-8,2%
O=C(Nc1ccc(Cl)c(Cl)c1)Nc1nccs1,u,u,-1,14µM*
COc1cc(NC(=O)Nc2ccccc2)c(OC)cc1NC(=O)CN1CCCCC1,u,28µM*[quencher],-3,u
O=C1NC(=Nc2ccccc2)/C(=C/c2ccco2)S1,22µM*,u,2,-9%
CC1CCCCN1S(=O)(=O)c1ccc(NC(=O)c2cccc(-n3cnnn3)c2)cc1 (configuration not stated),9%,18µM*[quencher],-1,u
COc1ccc(Nc2nc(N3CCCC3)nc(N3CCCC3)n2)c(OC)c1,u,u,4,u
CCN(CCN(C)C)C(=O)c1ccc2c(c1NCCO)C(=O)c1ccccc1C2=O,u,-15%,-37*,-2%
CC1=[N+](C)c2c(ccc3cccnc23)C1(C)C,7.1µM*,7.1µM*[fluorescent],-58*,u
CCOc1ccc(CCNC(=O)c2cccc(C#N)c2)cc1OCC,-1%,-1%,0,1%
Cc1ccc(NC2=C/C(=N/S(=O)(=O)c3cccs3)c3ccccc3C2=O)cc1C,-6%,-17%,-26,5%
O=C(N/N=C/c1ccc(-c2cccc([N+](=O)[O-])c2)o1)c1ccc([N+](=O)[O-])cc1,5.6µM*,u,-3,10%
COC(=O)C1=C(C)N(Cc2ccco2)C(=O)/C1=C\c1ccc([N+](=O)[O-])cc1,13µM*,u,-1,u
CCc1oc(C(=O)O)cc1CN(CC)CC,2%,2%,0,1%
Cc1cccc(NC(=O)c2sc3nc4c(cc3c2N)CN(C(C)C)CC4)c1,13µM*,18µM*[quencher],x,-13%
O=C1c2ccccc2C(=O)N1CCCc1c[nH]c2ccc(Cl)cc12,-18%,11µM*[quencher],1,-14%
Cc1cc(C)n2[nH]c(=O)c(N=Nc3ccc(S(N)(=O)=O)cc3)c2n1,u,-2%,0,-1%
O=C(Nc1cnn(Cc2c(Cl)cccc2Cl)c1)c1ccc([N+](=O)[O-])cc1,-20%,25µM*[quencher],-3,u
CCNc1sc(C(=O)c2cccs2)c(N)c1-c1nc2ccccc2s1,8.9µM*,u,-3,-4%
COc1ccc(CNc2nc(-c3ccc(OC)cc3)cc(C(F)(F)F)n2)cc1,-8%,u,x,u
CC1=NOC(=O)/C1=C\c1ccc(-c2cccc(Cl)c2)o1,16µM*,u,4,3%
CCOc1ccc(NC(=O)CSc2cn(CC(=O)N3CCCCCC3)c3ccccc23)cc1,-9%,-17%,x,-11%
O=C(NC[C@H](O)c1ccccc1)c1ccccc1,2%,-2%,2,-2%

# Source: PubChem (National Center for Advancing Translational Sciences (NCATS))
